AmpC detergent – inhibitors of E. coli AmpC beta-lactamase with detergent | AmpC hydrolysis of nitrocefin, absorbance 480 nm, 0.01% Triton | Potency, µM (doses to about 114 µM), without a hit: at the highest dose activity change, negative = inhibition, hits mostly inhibitors | actives 0.041% (n = 370,000) | AID 485294 | P00811;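 note: 0% = no-compound wells and -100% = no-enzyme wells; nearly all actives have a fitted effect of over 25% in size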
Target sequence (P00811 whole entry, looked up): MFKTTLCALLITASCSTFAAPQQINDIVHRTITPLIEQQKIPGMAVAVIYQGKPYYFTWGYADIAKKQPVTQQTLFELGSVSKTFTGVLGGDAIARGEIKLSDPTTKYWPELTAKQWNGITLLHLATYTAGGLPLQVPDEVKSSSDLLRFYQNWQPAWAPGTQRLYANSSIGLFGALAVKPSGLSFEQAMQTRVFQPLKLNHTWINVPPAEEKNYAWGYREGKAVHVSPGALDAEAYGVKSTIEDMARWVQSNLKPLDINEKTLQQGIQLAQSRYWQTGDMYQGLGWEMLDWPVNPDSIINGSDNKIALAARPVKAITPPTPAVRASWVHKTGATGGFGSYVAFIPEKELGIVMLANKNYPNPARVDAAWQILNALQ
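AmpC (5.3 nM in the dispensed reagent) in 20 mM phosphate pH 7.0 with 0.01% (detergent screen) or 0.0001% Triton X-100 was preincubated with compounds for 15 min at room temperature. Nitrocefin was then added from an 800 uM solution, and hydrolysis was followed at 480 nm.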
VACV mCherry inh – vaccinia inhibition (mCherry reporter); Vaccinia virus mCherry reporter infection, fluorescence; Potency, µM (series often up to 36.5 µM), inactives show at the highest dose activity change, negative = inhibition, most hits filed as inhibitors; actives 0.63% (n = 310,000); calls by dose curve; tested in A549 cells; note: nearly all actives have a fitted effect of over 35% in size
AmpC no deterg – AmpC beta-lactamase inhibition without detergent; P00811; AmpC nitrocefin hydrolysis, absorbance 480 nm, 0.0001% Triton; Potency, µM (titrated, usually from 57.1 µM), without a hit: top-dose activity change, negative = inhibition, hits mostly inhibitors; actives 0.52% (n = 330,000);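 note: plate controls were no compound for no effect and no enzyme for full effect; nearly all actives have a fitted effect of over 20% in size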
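20 mM phosphate pH 7.0 + 0.01% (detergent screen) or 0.0001% Triton X-100; 5.3 nM AmpC reagent; cpd preinc 15 min RT; nitrocefin (800 uM stock) to start; A480 q20 s × 4 min; Activity was normalised to no-enzyme and no-compound control wells.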
VACV Venus inh – inhibitors of vaccinia virus (Venus reporter) | actives 0.46% (n = 330,000) | AID 720580 | Potency, µM (doses to about 36.5 µM), for inactives: at the highest dose activity change, negative = inhibition, hits mostly inhibitors | Vaccinia virus Venus reporter expression, fluorescence; calls by dose curve; tested in A549 cells; note: nearly all actives have a fitted effect of over 30% in size
* hit, by the source's call; i = inactive; u = inconclusive; x = no result shown; [ ] = another dose, or the depositor's remark. The list is not random: actives were taken first. Their share in the collection is about 1.1%. Unless noted, calls come from the whole dose curve; as a rule, active = well fitted curve in the direction sought with a large enough effect; inconclusive = small, poorly fitted or top-dose-only effect, or another doubt; inactive = no such curve, though single readings can be large; an effect the other way counts as inactive or inconclusive. Unless noted, % is set by controls: 0 for no effect and ±100 for the full control effect; potency is the fitted concentration of half-maximal effect.

SMILES | AmpC detergent | VACV mCherry inh | AmpC no deterg | VACV Venus inh
CSc1ccc(/C=C/C(=O)c2c(O)cc(C)oc2=O)cc1 | -11.1% | 17.2% | 28.2µM* | 33.9%
OCCCNc1c2ccccc2nc2ccccc12 | 2.6% | 11.2µM* | -45.2% | 10µM*
COc1ccc(NC(=O)c2cc3c([nH]c4ccccc43)c(C)n2)cc1 | -7.1% | i | 8.91µM* | -7.6%
CCn1c(SCC(=O)OCc2ccccc2)nnc1-c1ccco1 | -5.3% | x | 2.1% | x
Nc1ccn([C@@H]2O[C@H](COS(=O)(=O)O)[C@@H](O)[C@H]2O)c(=O)n1 | x | i | -0.4% | 2.0%
C[C@H]1O[C@@H](O[C@H]2[C@@H](O)C[C@H](O[C@H]3[C@@H](O)C[C@H](O[C@H]4CC[C@@]5(C)[C@H](CC[C@@H]6[C@@H]5C[C@@H](O)[C@]5(C)[C@@H](C7=CC(=O)OC7)CC[C@]65O)C4)O[C@@H]3C)O[C@@H]2C)C[C@H](O)[C@@H]1O | -4.9% | u | 297.4% | 0.282µM*
O=C(/C=C/c1ccc(Cl)cc1)c1ccc([N+](=O)[O-])o1 | -0.1% | 8.91µM* | -17.0% | 10µM*
CCC1=NN2C(=N)/C(=C\c3cccn3-c3ccc(C)cc3C)C(=O)N=C2S1 | u | x | 25.1µM* | x
CCn1c(=S)sc2c(=O)n(CC(=O)Nc3ccccc3)c(C)nc21 | u | i[7.34 µM] | -26.2% | -17.1%[7.34 µM]
COCOCCn1cc(CN2CCS(=O)(=O)N(Cc3ccc(-c4ccc(C)cc4)cc3)C(C)C2=O)nn1 (stereo not drawn) | x | i | x | -19.9%
COc1cccc2cc(S(=O)(=O)c3ccccc3)c(=Nc3ccc4c(c3)OCCO4)oc12 | -5.6% | i | 3.55µM* | -7.1%
COc1ccc(-c2nc3ccccn3c2NCc2ccc3c(c2)OCO3)cc1 | -3.8% | -12.7% | -29.9% | -2.2%
CC(N)C(=O)NC1C2C(=C(O)CC(O)C2O)C(=O)OC1(C)C(Cl)Cl (stereo not drawn) | x | u | x | 1µM*
Cc1ccc(N=Nc2ccc(O)c3ncccc23)cc1 | -2.1% | 12.6µM* | -9.1% | u
NC(=S)N=Nc1c(O)[nH]c2ccc(F)cc12 | u | 5.01µM* | -16.0% | 3.55µM*
Cc1cc(C)c(S(=O)(=O)/N=C2/C=C(Sc3ncn[nH]3)C(=O)c3ccccc32)cc1C | -8.9% | u | -56.8% | 6.31µM*
Cc1nn(-c2ccc(F)cc2)c(Cl)c1/C=N/NC(=O)c1ccc(O)cc1 | -2.3% | -8.1% | -58.0% | -20.4%
CCN1CCCC1CNC(=O)c1cnn(-c2nccc(-c3cccs3)n2)c1C(C)C (stereo not drawn) | x | -21.3% | x | -10.0%
CCC1=NN2C(=N)/C(=C\c3cccn3-c3c(C)cccc3C)C(=O)N=C2S1 | u | x | -37.4% | x
O=C(O)Cc1sc(Nc2cccc3ccccc23)nc1-c1ccc(Cl)cc1 | 0.3% | -16.8% | 7.94µM* | -6.0%
CC[C@]12c3[nH]c4cc(-c5ccco5)ccc4c3CCN1C(=O)[C@@H](CC(=O)NCc1cccc(C(F)(F)F)c1)C[C@@H]2C(=O)N1CCN(C(=O)c2ccco2)CC1 | x | 12.6µM* | 176.9% | u
COc1cc(=O)n2c(c1C(=O)NCc1ccco1)CCN(C(=O)c1ccccc1-c1ncc[nH]1)CC2 | x | -4.6% | x | -6.4%
CCOc1ncccc1C(=O)OC(C)C(=O)Nc1ccc(Cl)cn1 (stereo not drawn) | 0.0% | x | -4.5% | x
Cc1ccc(C)c(S(=O)(=O)NCc2nc(N3CCCC3)c3cc(Cl)ccc3n2)c1 | x | -9.0% | x | -4.7%
Cc1ccc(S(=O)(=O)c2cc3ccccc3oc2=Nc2ccc3c(c2)OCCO3)cc1 | -4.7% | i | 3.16µM* | -8.5%
SMILES | AmpC detergent | VACV mCherry inh | AmpC no deterg | VACV Venus inh
C[C@@H]1O[C@@H](O[C@@H]2C=C3CC[C@@H]4[C@@H](CC[C@]5(C)[C@H](c6ccc(=O)oc6)CC[C@@]45O)[C@@]3(C)CC2)[C@H](O)[C@H](O)[C@H]1O | x | 10µM* | x | 6.31µM*
O=C(C[C@H]1C[C@H](C(=O)N2CCCCC2)[C@@]2(CCc3ccccc3)c3[nH]c4cc(-c5ccco5)ccc4c3CCN2C1=O)NCCN1CCOCC1 | x | u | 211.5% | 10µM*
CC(C)C1C(=O)N(Cc2cn(CC3CCCCC3)nn2)CCS(=O)(=O)N1Cc1ccc(-c2ccc(Cl)cc2)cc1 (stereo not drawn) | x | 10µM* | x | u
Cc1ccc2nc(/C(C#N)=C/c3ccc(O)c(O)c3)[nH]c2c1 | 15.2% | 5.62µM* | 20µM* | 35.1%
CCOC(CNC(=O)c1cc(C)nn1-c1ccccc1)OCC | -6.6% | x | -0.9% | x
CN(C(=O)c1cnn(-c2ncc3c(n2)-c2ccccc2CCC3)c1C1CC1)C1CCOC1 (stereo not drawn) | x | -17.6% | x | -17.2%
CCCC[n+]1c(/C=C/c2c(OC)cc(OC)cc2OC)ccc2ccccc21 | x | 10µM* | x | 126.0%
COc1ccc(NC(=O)CN(C)CC(=O)N(CC(C)C)c2c(N)n(CC(C)C)c(=O)[nH]c2=O)cc1 | x | x | 8.1% | x
Cc1noc(C)c1-c1ccc2ncnc(NCc3cccc(-c4ccccc4)c3)c2c1 | u | x | -22.9% | x
CCOC(=O)C1CCCCN1Cc1nc(N2CCN(C(C)=O)CC2)c2ccccc2n1 (stereo not drawn) | x | -8.1% | x | 8.3%
N[C@@H](Cc1ccccc1)c1nnc(SCc2ccccc2F)o1 | -3.6% | 11.2µM* | 0.2% | u
COc1ccc(NC(=O)c2cccc(Oc3ccc([N+](=O)[O-])cc3Cl)c2)cc1 | u | u | 2.51µM* | -20.8%
O=C(CCS(=O)(=O)c1ccccc1)Nc1nnc(-c2ccco2)o1 | 1.1% | 11.2µM* | -0.1% | u
COCCN(C(=O)COC(=O)/C=C/c1ccc(SC)cc1)c1c(N)n(Cc2ccccc2)c(=O)[nH]c1=O | x | -16.8% | x | -7.3%
COc1ccc(/C=N/Nc2nnc(C)n2N)cc1OC | 2.7% | u | -12.7% | u
Cc1cc(C)n(C(=O)CSc2nc3ccccc3o2)n1 | 28.2µM* | x | -4.2% | x
C(=NNc1ccc2ccccc2n1)c1ccccn1 | x | 1.78µM* | x | u
CCn1c(-c2ccccc2F)nc2cc(C(=O)N3CCNC(=O)C3CC(=O)OC)cc(NC(C)=O)c21 (stereo not drawn) | x | 2.2% | x | 10.0%
CCOc1ccc(-c2cn(-c3cccc(SC)c3)c(=O)[nH]2)cc1 | -12.7% | -3.1% | 35.5µM* | -12.0%
COC(=O)[C@@H]1CCCN1C(=O)c1c(OC)cc(=O)n2c1CCN(Cc1ccc3nsnc3c1)CC2 | x | -10.3% | x | -6.6%
CCn1c(SCC(=O)NCc2ccccc2)nc2c(c1=O)SC(C)C2 (stereo not drawn) | -2.1% | 8.4% | 1.58µM* | -2.0%
COc1cccc(C2(CC(=O)N3CCN(c4ccccc4O)CC3)CC(=O)N(C3CCCC3)C2=O)c1 (stereo not drawn) | x | -2.8% | x | -24.2%
COc1cc(C(=O)N(Cc2cc3ccc(C)cc3nc2N(C)C)C2CC2)cc(OC)c1OC | x | -7.6% | x | 3.1%
O=C(c1cccc(Cl)c1)N1CCCC(Cn2cc(C(=O)N3CCCC3)nn2)C1 (stereo not drawn) | x | -4.1% | x | 0.0%
COC(=O)c1cc(=O)n(CCc2ccccc2)c(=Nc2ccc(F)cc2)s1 | -14.5% | 11.2% | 0.708µM* | -4.9%
Nc1nc(N)c2c(ccc3c2ccn3Cc2cccc([N+](=O)[O-])c2)n1 | x | 0.355µM* | x | 11.2µM*

High-throughput results as filed in PubChem BioAssay.
